The values that follow come from PubChem BioAssay (NCI).

The nature of test [1]: NCI Yeast Anticancer Drug Screen. Data for the rad50 strain (AID 155).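 Further: 0% = growth of vehicle-only cultures of the same strain.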 The settings on record: S. cerevisiae rad50 strain growth inhibition; at 50.0 µM; active compounds read high. The essentials:
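Vehicle-treated cultures provide the reference for the growth inhibition reported for compound-exposed, repair-deficient yeast.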

Test [2] can be described thus: NCI Yeast Anticancer Drug Screen. Data for the mec2-1 strain (AID 157). The settings on record: S. cerevisiae mec2-1 strain, at 50.0 µM, active compounds read high. The essentials:
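Vehicle-treated cultures served as reference for growth inhibition of compound-exposed mec2-1 yeast.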

The nature of test [3]: NCI Yeast Anticancer Drug Screen. Data for the sgs1 mgt1 strain (AID 161).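 Further: 0% = growth of cultures given vehicle only.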 The settings on record: S. cerevisiae sgs1 mgt1 strain, at 50.0 µM, active compounds read high. The essentials: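 Genetically altered yeast, compound exposure, growth inhibition relative to vehicle.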
A short description of test [4]: NCI Yeast Anticancer Drug Screen. Data for the cln2 rad14 strain (AID 165).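 Further: 0% = growth equal to vehicle treated cultures.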 The note with it: S. cerevisiae cln2 rad14 strain, at 50.0 µM, active compounds read high. The essentials:
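Each compound was tested on cln2 rad14 yeast. Inhibition of growth was calculated against vehicle-exposed controls.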

Test [5] can be described thus: NCI Yeast Anticancer Drug Screen. Data for the bub3 strain (AID 167). The note with it: S. cerevisiae bub3 mutant strain, at 50.0 µM, active compounds read high. The essentials:
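Mutant yeast screening strain plus compound; vehicle-treated cultures serve as the 0% inhibition reference.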

Test [6] in a line: NCI Yeast Anticancer Drug Screen. Data for the mlh1 rad18 strain (AID 175). The settings on record: S. cerevisiae mlh1 rad18 strain growth inhibition; at 50.0 µM; active compounds read high. The essentials:
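Vehicle-treated cultures served as the reference for growth inhibition in a yeast strain carrying DNA damage repair alterations exposed to each compound.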

The panel holds about 79,000 compounds, 15% with a hit somewhere; the sample as a whole holds those more often. Values without a mark were called inactive. Active and inactive are the calls of the source. No stated cut-off is given here; in the data, active means growth inhibition above about 70%; inactive means the rest.

For `C=C(C)[C@@H]1CC[C@@H]2C(=CC[C@]3(C)C([C@H](C)CC/C=C(/C)C(=O)O)CC[C@@]23C)[C@@]1(C)CCC(=O)O` (stereo partly specified), the growth inhibition in test [1] is 15.6%; in test [2], -4.95%; in test [3], -0.85%; in test [4] it was 14.4%; in test [5], 4.05%; in test [6], -63.2%.
`C=CCNC(=O)C[n+]1cccc(C(=O)NC)c1`: the growth inhibition is 22.6% in test [1]; 8.35% in test [2]; -9.15% in test [3]; -5.35% in test [4]; -0.45% in test [5]; -17.8% in test [6].
On to `O=C(O[C@H]1[C@@H]2C=CO[C@@H](OC3OC(CO)C(O)C(O)C3O)[C@@H]2[C@@]2(CO)O[C@@H]12)c1ccc(O)c(O)c1` (stereo partly specified), for which the growth inhibition in test [1] is -20.3%; in test [2] it was -40%; in test [3], -4.6%; in test [4] it was 3.1%; in test [5], -8.35%; in test [6], 0.4%.
As to `CNC(=O)c1ccccc1CC(O)c1ccccc1` (stereo unspecified), the growth inhibition in test [1] is -7.95%; in test [2], 0.65%; in test [3], 4.75%; in test [4], 6.75%; in test [5], 0.9%; in test [6], 8.95%.
In the case of `CC(C)Nc1ccc(O)cc1`, the growth inhibition in test [1] was -21.1%; in test [2], -40%; in test [3] it was -4.2%; in test [4], -6.3%; in test [5], -10.3%; in test [6], -8%.
Take `Cn1c(=O)c2nsnc2n(C)c1=O`: the growth inhibition is -21.1% in test [1]; -11% in test [2]; -14.2% in test [3]; -25.3% in test [4]; -3.7% in test [5]; 14.1% in test [6].
For `CCOC1CN=C(Nc2cccc3ccccc23)S1` (stereo unspecified), the growth inhibition in test [1] is -51.6%; in test [2], -33.3%; in test [3], -27.9%; in test [4], -2.65%; in test [5], -34.4%; in test [6] it was -29.8%.
Regarding `O=C(O)C1CC2C3CC(C(=O)O)C(C3)C2C1` (stereo unspecified), the growth inhibition in test [1] is -15.8%; in test [2] it was -24.7%; in test [3], -5.55%; in test [4], -1.85%; in test [5], -10.8%; in test [6] it was -13.9%.
With `CCC(C)(O)P(=O)(O)O` (stereo unspecified), the growth inhibition in test [1] is 5.15%; in test [2], 7.1%; in test [3], 0.35%; in test [4], -30.4%; in test [5], 0.85%; in test [6], 7.6%.
On to `O=C1CS/C(=N/C(=O)Nc2ccc(Cl)cc2)N1`, for which the growth inhibition was -1.9% in test [1]; 32.5% in test [2]; 16.1% in test [3]; -9.55% in test [4]; -6.95% in test [5]; 14.5% in test [6].
Take `[Cu+2].[NH-]C(CC(=O)O)C(=O)O.[NH-]C(CC(=O)O)C(=O)O` (stereo unspecified): the growth inhibition in test [1] is -35.3%; in test [2] it was -11.7%; in test [3], -13.7%; in test [4] it was 64.4%; in test [5], -61.3%; in test [6] it was -3.45%.
As for `Cc1cccc(C)c1NC(=O)CCC(=O)NC(N)=NC#N`, the growth inhibition was -33.1% in test [1]; -23.8% in test [2]; -25.7% in test [3]; 9.7% in test [4]; -23.8% in test [5]; -23.1% in test [6].
Regarding `O=C1O/C(=C(/Cl)c2cccc3ccccc23)c2ccccc21`, the growth inhibition in test [1] is -40.2%; in test [2], -67.8%; in test [3], -38.4%; in test [4], 9.55%; in test [5], -16.9%; in test [6] it was -38%.
Take `O=C(c1ccccc1)c1cccc2cccc(C(=O)c3ccccc3)c12`: the growth inhibition in test [1] was 3.2%; in test [2], 11.7%; in test [3] it was -7.7%; in test [4], 6%; in test [5], 6.45%; in test [6], -27.6%.
`O=C(O)c1cnc2cccc([N+](=O)[O-])c2c1`: the growth inhibition is 2.5% in test [1]; 10.7% in test [2]; 0.2% in test [3]; -50.5% in test [4]; -22.2% in test [5]; 11.4% in test [6].
As for `CCOC(=O)c1ccc(Nc2nc3ccccc3nc2C(=O)OCC)cc1`, the growth inhibition in test [1] was -31.8%; in test [2], -39.1%; in test [3], -4.95%; in test [4], -3.7%; in test [5], 18.4%; in test [6] it was -26.9%.
With `O=[N+]([O-])c1ncc(N(CCO)CCO)s1`, the growth inhibition in test [1] is 19.2%; in test [2], -22.6%; in test [3] it was 17.6%; in test [4], 3.65%; in test [5], -18.2%; in test [6], -22.3%.
As to `C=CCNC(=O)NCCCCC(NC(C)=O)C(=O)NCc1ccccc1` (stereo unspecified), the growth inhibition in test [1] was -25.4%; in test [2], -18.4%; in test [3], -13.6%; in test [4], 2.35%; in test [5], -16.8%; in test [6], -10%.
As for `CC1=C(C(=O)NCc2ccccc2)C(c2ccc([N+](=O)[O-])cc2)C(C(=O)NCc2ccccc2)=C(C)N1`, the growth inhibition was -10.6% in test [1]; -15.2% in test [2]; 1.5% in test [3]; 4.4% in test [4]; -4.8% in test [5]; -23.8% in test [6].
In the case of `CC(=O)C1COC(O)C1C` (stereo unspecified), the growth inhibition in test [1] was -5.45%; in test [2], -21.9%; in test [3] it was -15.2%; in test [4], 13.4%; in test [5] it was -24.6%; in test [6], 2.05%.
For the molecule `CCCCCCCCCCCCCCCCCC(=O)[O][Al][O]C(C)C`, the growth inhibition was -38.1% in test [1]; -35% in test [2]; -10.8% in test [3]; 4.55% in test [4]; -19.5% in test [5]; -14.9% in test [6].
On to `O=P12N(CCN1c1ccccc1)CCN2c1ccccc1`, for which the growth inhibition in test [1] was -26.4%; in test [2], -34.1%; in test [3], -13.8%; in test [4], 19.6%; in test [5] it was 10.2%; in test [6], -25.5%.
Take `CC(=O)OCC1OC(OC(C)=O)C(N(C)C(C)=O)C(OC(C)=O)C1OC(C)=O` (stereo unspecified): the growth inhibition in test [1] is 32.8%; in test [2], 18.6%; in test [3], 26.8%; in test [4], 20.6%; in test [5], -0.55%; in test [6], 35.6%.
Turning to `COc1cc2c(c3c1/c(=N\N=c1/c4ccccc4n(C)c4c5c(cc(OC)c14)OC(C)(C)C=C5)c1ccccc1n3C)C=CC(C)(C)O2`, the growth inhibition in test [1] was 70% (active); in test [2], 13.6%; in test [3], 64.5%; in test [4] it was 48%; in test [5] it was 36.9%; in test [6], 27.4%.
For the molecule `C#CC(C)(O)CC(C)C` (stereo unspecified), the growth inhibition is 1.9% in test [1]; -1.2% in test [2]; -8.6% in test [3]; -73.7% in test [4]; 6.65% in test [5]; -71.7% in test [6].
Consider `CCc1ccc(C(O)C(=O)O)cc1` (stereo unspecified), for which the growth inhibition in test [1] was 4.6%; in test [2], 7.95%; in test [3], -1.6%; in test [4], 3.85%; in test [5], -2.7%; in test [6], -3.75%.
Turning to `CCOC(=O)C1Cc2c(n(C3CCCCC3)c(=O)n(C)c2=O)OC1c1ccccc1` (stereo unspecified), the growth inhibition in test [1] is 14.4%; in test [2], -5.15%; in test [3] it was -7%; in test [4] it was 16.1%; in test [5], 2.55%; in test [6], -8.05%.
`CCCCCC(=O)N1CCCCC1CC` (stereo unspecified): the growth inhibition is -8.55% in test [1]; 7.15% in test [2]; -19.6% in test [3]; -10.1% in test [4]; -25.6% in test [5]; -28.1% in test [6].
For `O=S(=O)(Cl)c1cccc2cc3ccccc3cc12`, the growth inhibition in test [1] was 0.6%; in test [2] it was -10.1%; in test [3], 3.95%; in test [4], -12.9%; in test [5] it was 12.9%; in test [6], -7.05%.
`CN(C)c1ccc(/C=C2\CCc3ccccc3C2=O)cc1Br`: the growth inhibition in test [1] is 5.6%; in test [2], -12.1%; in test [3] it was -13.9%; in test [4], -9.05%; in test [5], 3.95%; in test [6], -26.6%.
Consider `CC(=O)C(N=NC1CCC(S(=O)(=O)NB2N=CS2)CC1)C(=O)Nc1ccccc1C` (stereo unspecified), for which the growth inhibition in test [1] is -32.2%; in test [2] it was -1.05%; in test [3], -5.9%; in test [4], 16.5%; in test [5] it was 9.35%; in test [6] it was 15.4%.
`COCCNC1CCC2(SCCS2)c2[nH]c3ccccc3c21` (stereo unspecified): the growth inhibition is -10.3% in test [1]; -12.8% in test [2]; 15.1% in test [3]; -14% in test [4]; -9% in test [5]; 40.2% in test [6].
In the case of `CC1=CC2=C(C(N)=O)C(=O)OC2(C)C(c2ccccc2)C1` (stereo unspecified), the growth inhibition in test [1] was -19.9%; in test [2], -6.75%; in test [3], 4.65%; in test [4], 7%; in test [5] it was 1.85%; in test [6] it was 5.7%.
On to `CC(C)C1OC(c2ccccc2)OCC1(C)C` (stereo unspecified), for which the growth inhibition is -14.8% in test [1]; -18.2% in test [2]; -4.15% in test [3]; -39.2% in test [4]; -4.15% in test [5]; 6.35% in test [6].
As for `Cn1c2ccccc2c2c(-c3ccccc3)cc3c(c21)C(=O)C=CC3=O`, the growth inhibition is -15.3% in test [1]; -10.6% in test [2]; 3.8% in test [3]; 16.2% in test [4]; -25.9% in test [5]; 7.95% in test [6].
Take `Cc1cccc(Cl)c1NC(=O)Nc1ccc(Cl)cc1C(=O)c1ccccc1`: the growth inhibition in test [1] is 5.5%; in test [2], -4.1%; in test [3] it was 6.75%; in test [4], 4.2%; in test [5], 7.45%; in test [6] it was -9.6%.
